Here are results for 7 molecules from PubChem BioAssay.

Results with a measured potency or affinity are listed apart. Active and inactive are the calls of the source.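 Rule for the calls: active = a fitted half-maximal concentration no higher than twice the top valid tested dose, with signal falling as cells die; inconclusive = flat curve between -70% and -30%, or poor fit; inactive = the rest, including signal rising instead of falling.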

The experiment can be described thus: viability loss in HeLa cells – cell-based, ATP luminescence, cherry-pick samples, cytotoxicity control, dose response (AID 687004). As to conditions: ATP luminescence (CellTiter-Glo), 48 h; series mostly up to 26 µM. In general terms: In ATP-based viability assays light output follows the ATP content of the culture.
As for `CC(C)NC(=O)N(C)C[C@H]1OCCCC[C@@H](C)Oc2ccc(NC(=O)c3ccccc3)cc2C(=O)N([C@@H](C)CO)C[C@@H]1C`, the molecule was called inactive.

Turning to `COc1ccc(CN(C)C[C@@H]2Oc3ccc(NC(=O)C4CC4)cc3C(=O)N([C@H](C)CO)C[C@H]2C)cc1`, the molecule was called inactive.

As for `C[C@H]1CN([C@@H](C)CO)S(=O)(=O)c2ccc(Br)cc2O[C@@H]1CN(C)S(=O)(=O)c1ccccc1F`, the molecule was called inactive.

Consider `C[C@H]1CN([C@@H](C)CO)C(=O)Cc2cc(NC(=O)CCCCCC(=O)Nc3ccccc3N)ccc2O[C@H]1CN(C)C(=O)Nc1ccccc1`, for which the result was inactive.

Take `C[C@H]1CN([C@@H](C)CO)C(=O)CCCn2nncc2CO[C@@H]1CN(C)Cc1cccc(C(F)(F)F)c1`: the molecule was called inactive.

`C[C@H](CO)N1C[C@H](C)[C@H](CN(C)Cc2ccncc2)Oc2ccc(NC(=O)CCC(F)(F)F)cc2C1=O`: the call was inactive.

For the molecule `CC(=O)N1[C@H](CO)[C@H](c2ccc(-c3ccccc3)cc2)[C@H]1CNC(=O)C1CC1`, the result was inactive.
